Rows were chosen to be rich in hits. Some 12% of all compounds tested hit in one or more screens of this group.
PLK1 PBD block – blocks phosphopeptide binding to human PLK1 polo-box domain; Potency, µM, without a hit: max response, negative = inhibition, hits mostly inhibitors; Plk1 PBD binding of FITC phosphopeptide, fluorescence polarization; 360,000 tested, 2.8% active; P53350; further: series mostly up to about 57 µM; on the % scale 0 is the no-effect control and ±100 the full control effect; nearly all actives have a fitted effect of over 65% in size
HP1b chromo inh – blocks HP1-beta chromodomain binding to methylated histone tails; AlphaScreen HP1-beta / biotin-H3K9me3 peptide binding; 390,000 tested, 0.56% active; P83916; Potency, µM (series often up to 114 µM), inactives show at the top dose activity change, negative = inhibition, actives largely listed as inhibitors; AID 540317; further: nearly all actives have a fitted effect of over 70% in size
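AlphaScreen: HP1-beta (50 nM) preformed 30 min with biotin-H3(1-18)K9me3 peptide (50 nM) in PBS pH 7.4, 0.01% Tween-20. Compound added for 30 min at RT, then streptavidin donor/nickel chelate acceptor beads (10 ug/mL) for 30 min.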
BAZ2B inh – inhibitors of human BAZ2B bromodomain | 360,000 tested, 4.4% active | Potency, µM (top dose mostly 114 µM), for inactives: top-dose activity change, negative = inhibition, most hits filed as inhibitors | AID 504333 | Q9UIF8 | AlphaScreen BAZ2B-H3K14Ac peptide displacement; further: on the % scale 0 is the no-effect control and ±100 the full control effect; nearly all actives have a fitted effect of over 60% in size
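Protein-peptide AlphaScreen: BAZ2B 50 nM, b-H3K14Ac 50 nM, 1x PBS pH 7.4 + 0.01% Tween-20. Preincubation 30 min RT; cpd 30 min RT (top 110 uM); beads 20 min RT, light-protected.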
JMJD2A Tudor – inhibitors of human JMJD2A Tudor domain. AlphaScreen JMJD2A-Tudor / H3K4me3 peptide binding. Potency, µM (highest dose often 114 µM), for inactives: at the top dose activity change, negative = inhibition, usual class: inhibitors. 390,000 tested, 4.4% active. AID 504339. O75164; further: on the % scale 0 is the no-effect control and ±100 the full control effect; nearly all actives have a fitted effect of over 50% in size
Sfp inh – Sfp phosphopantetheinyl transferase inhibition; Q9F4F7; Biochemical Sfp PPTase activity, qHTS; Potency, µM, for the others: largest response in the series, negative = inhibition, usual class: inhibitors; 310,000 tested, 3.5% active; AID 1490;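 further: the enzyme is Sfp with the accession as filed and its product quenches rhodamine fluorescence; 0% = enzyme reaction without inhibitor and -100% = no enzyme wells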
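After 15 min at room temperature with compound, 15 nM Sfp received 5 uM rhodamine-CoA plus 12.5 uM BHQ-2-ybbR (50 mM Hepes pH 7.6, 10 mM MgCl2). Rate came from the fluorescence difference over 30 min, ex 525/em 598 nm.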
G9a block – G9a (human) methyltransferase inhibition; G9a H3K9 monomethylation, AlphaScreen, 2 h; AID 504332; Potency, µM (top dose mostly 102 µM), for the others: top-dose activity, negative = inhibition, usual class: inhibitors; 350,000 tested, 8.8% active; further: on the % scale 0 is the no-effect control and ±100 the full control effect; nearly all actives have a fitted effect of over 75% in size
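Compounds were preincubated with 20 nM G9a for 15 min, after which biotinylated H3K9 peptide (500 nM) and SAM (20 uM) started a 2 h room-temperature reaction. Monomethylated product was quantified by antibody-based AlphaScreen chemiluminescence.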
* hit, by the source's call; ! = not active in a repeat; [ ] = another dose, or the depositor's remark. The call rests on the fitted dose curve; in most records, active means well fitted curve in the direction sought with a large enough effect; inconclusive means small, poorly fitted or top-dose-only effect, or another doubt; inactive means no such curve, though single readings can be large; an effect the other way counts as inactive or inconclusive. Potency means the concentration at half of the fitted maximal effect.

COc1cc(S(=O)(=O)N(Cc2ccco2)C2CCCC2)ccc1-n1cnnn1 was read as PLK1 PBD block -6%, HP1b chromo inh 42%, BAZ2B inh 2%, JMJD2A Tudor -34%, Sfp inh inconclusive and G9a block 32µM*.
Screening c1ccc(-c2cccs2)nc1 returned PLK1 PBD block -8%, HP1b chromo inh 0%, BAZ2B inh 7%, JMJD2A Tudor -5%, Sfp inh 19% and G9a block 31%.
For CNCCCOc1cccc(Oc2ccccc2)c1 the results were PLK1 PBD block -2%, HP1b chromo inh 8%, BAZ2B inh 50µM*, JMJD2A Tudor 1.6µM* and Sfp inh -14%.
O=C(O)CSc1c2c(nc3cc(C(=O)NCCN4CCOCC4)ccc13)CCC2 was read as PLK1 PBD block -2%, HP1b chromo inh 4%, BAZ2B inh inconclusive, JMJD2A Tudor -12%, Sfp inh 89µM* and G9a block inconclusive.
For CCCCN1CC(N2CCN(Cc3ccccc3)CC2)CS1(=O)=O (stereo not given) the results were PLK1 PBD block -1%.
`COc1ccc(OCCCC(=O)Nc2cc(Cl)ccc2-n2cncn2)cc1` gave PLK1 PBD block -2%, HP1b chromo inh 4%, BAZ2B inh 7%, JMJD2A Tudor -14% and G9a block 45µM*.
Screening COc1ccc(C)cc1-n1nnnc1SCC1CCCO1 (stereo not given) returned PLK1 PBD block 24µM*, HP1b chromo inh -5%, BAZ2B inh -1%, JMJD2A Tudor inconclusive, Sfp inh -6% and G9a block 36%[59 µM].
`COc1cc(CNCc2ccncc2)cc(OC)c1OC` gave PLK1 PBD block -3%, HP1b chromo inh 24%, BAZ2B inh 1%, JMJD2A Tudor -29%, Sfp inh -17% and G9a block -4%[0.501 µM].
Screening COC(=O)c1c(NC(=O)CCCOc2cccc(C)c2)sc2c1C(C(=O)OC)CC2 (stereo not given) returned HP1b chromo inh inconclusive, BAZ2B inh 35µM*, JMJD2A Tudor inconclusive and G9a block 1.1µM*.
Cc1ccccc1-n1c(-c2csc3ccccc23)n[nH]c1=S was read as PLK1 PBD block -12%, HP1b chromo inh 10%, BAZ2B inh -38%, JMJD2A Tudor inconclusive, Sfp inh 14% and G9a block 2µM*.
`CC(=O)N1CCc2cc(S(=O)(=O)CCC(=O)Nc3ccc(C)cc3Br)ccc21` gave HP1b chromo inh 31%, JMJD2A Tudor -8% and G9a block inconclusive.
`COc1cccc2c1Oc1ncccc1N(C(=O)CCC(=O)NCc1ccc(F)cc1)C2` gave PLK1 PBD block -4%, HP1b chromo inh 25%, BAZ2B inh -15%, JMJD2A Tudor 4%, Sfp inh 12% and G9a block 34%.
For O=C(NNc1c2ccccc2nc2ccccc12)c1ccc(O)cc1O the results were PLK1 PBD block 2%, HP1b chromo inh inconclusive, BAZ2B inh 20µM*, JMJD2A Tudor 40µM*, Sfp inh -14% and G9a block inconclusive.
For CNC(=O)c1sc2nc(-c3ccc(OC)cc3)cn2c1C the results were PLK1 PBD block -3%, HP1b chromo inh 14%, BAZ2B inh inconclusive, JMJD2A Tudor -31%, Sfp inh 12% and G9a block 50µM*.
Screening Cn1cc(C(N)=O)c2ccccc21 returned PLK1 PBD block -9%, HP1b chromo inh 12%, BAZ2B inh inconclusive, JMJD2A Tudor -3%, Sfp inh 15% and G9a block 3%.
COc1ccc(CCNc2ncnc3nc[nH]c23)cc1 was read as HP1b chromo inh 29% and JMJD2A Tudor -2%.
For Cc1nn(-c2ccc(N3CCOCC3)nn2)c(C)c1CCC(=O)Nc1ccc(F)cc1F the results were HP1b chromo inh 97%, BAZ2B inh 25%, JMJD2A Tudor -29% and G9a block -2%[59 µM].
For O=C(NCc1cccs1)Nc1ccc2c(c1)OCO2 the results were PLK1 PBD block -1%, HP1b chromo inh 28%, BAZ2B inh 1%, JMJD2A Tudor -22%, Sfp inh 5% and G9a block inconclusive.

Source: PubChem
